# Laboratory results: PubChem BioAssay (NCI)
# This is part of a sample that, as a whole, favours compounds with a hit. Of some 83,000 tested, about 20% had one in any assay.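 48-hour exposure, single concentration, 96-well plates; percent growth endpoint where 0 means no net growth. Active: below 10.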 Unmarked numbers belong to inactive results. Activity calls are given as the source filed them.
# Test system: HL-60(TB) leukemia
# Test: NCI-60 one-dose screen, 48 h (100 = growth as untreated, 0 = no growth, -100 = all killed)
# Details: 10 µM unless noted
row,SMILES,growth
1,Fc1ccc(Nc2ncnc3ccc(-c4cnc5[nH]ccc5c4)cc23)cc1Cl,-22.3% (active)
2,CCOC(=O)c1c(O)c2cc(-c3ccccc3)nc(OCC)c2c(=O)n1C,156%
3,C=CC(=O)Nc1cc(Nc2nccc(-c3cn(C)c4ccccc34)n2)c(OC)cc1N(C)CCN(C)C,-65.8% (active)
4,COCCn1cc(-c2nc(-c3c[nH]c4ncccc34)cs2)c2ccccc21,76.9%
5,O=C(OC12CC3CC(CC(C3)C1)C2)c1ccc(NCc2cc(O)ccc2O)cc1,-52.6% (active)
6,Clc1ccccc1CNc1c2ccccc2nc2ccccc12,13.6%
7,CCOC(=O)c1c2c(n3c1NCC3)-c1ccccc1C2=O,86.8%
8,Brc1ccc(Br)nn1,-32.7% (active)
9,COc1cc(C=C2C(=O)NC(=S)NC2=O)cc(CN2CCCC2)c1O,108%
10,N#Cc1c(-c2ccccc2)nc2c(c(-c3ccccc3)nn2-c2ccccc2)c1-c1ccc(N2CCCCC2)cc1,95.8%
11,O=C(CCN1CCCC1)Nc1ccc2c(NCCCc3ccccc3)c3ccccc3nc2c1,-55.6% (active)
12,Nc1cc(NN=C(c2ccc(O)cc2)c2ccc(O)cc2)c([N+](=O)[O-])cc1[N+](=O)[O-],66.4%
13,CC(=O)c1ccc(Nc2nc(C(C)=O)c(C)s2)cc1,88%
14,COc1cc(C2C(C#N)=C(N)OC3=C2C(=O)c2ccccc2C3=O)cc(OC)c1OC (stereo not given),15.2%
15,CCCCCC(=O)c1ccc(OCCCN2CCN(C(=O)OCC)CC2)cc1,72.4%
